Active and inactive are the calls of the source.

The target of the assay is Luciferin 4-monooxygenase (Photinus pyralis) (UniProt P08659). Nature of the assay: inhibition of purified Photinus pyralis luciferase – biochemical, luminescence, purified enzyme, 2006 set, primary screen (AID 1141).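 Note: cell-free assay with purified firefly luciferase at 100 ng per well in PBS; test concentration not given here.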 The settings on record: purified firefly luciferase, SteadyGlo luminescence, 30 min; higher = more signal, called active from +8 up or from −8 down.
Sequence of Luciferin 4-monooxygenase (Photinus pyralis) (P08659 whole entry, looked up): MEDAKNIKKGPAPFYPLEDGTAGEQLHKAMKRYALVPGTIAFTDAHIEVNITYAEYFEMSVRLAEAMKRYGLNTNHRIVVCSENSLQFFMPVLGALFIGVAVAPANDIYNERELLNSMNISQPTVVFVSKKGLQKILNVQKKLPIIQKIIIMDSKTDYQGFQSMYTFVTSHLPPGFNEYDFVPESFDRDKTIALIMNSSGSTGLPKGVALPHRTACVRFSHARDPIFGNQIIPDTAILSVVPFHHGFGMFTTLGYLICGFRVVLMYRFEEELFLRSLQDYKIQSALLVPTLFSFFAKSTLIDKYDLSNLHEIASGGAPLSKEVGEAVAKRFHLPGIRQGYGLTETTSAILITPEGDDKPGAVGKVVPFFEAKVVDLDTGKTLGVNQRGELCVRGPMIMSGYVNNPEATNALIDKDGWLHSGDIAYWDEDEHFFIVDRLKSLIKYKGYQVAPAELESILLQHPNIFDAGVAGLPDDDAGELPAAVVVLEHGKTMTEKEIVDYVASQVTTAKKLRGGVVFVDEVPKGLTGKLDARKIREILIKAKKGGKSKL
Turning to `CO[C@@H]1COC(=O)[C@@H]2CCCN2C(=O)[C@@H](C)COC(=O)[C@H](COCc2ccccc2)NC(=O)CC=C[C@H]1C`, the z-score is 0.951 (inactive).

With `C#CCCCON=C1C[C@@H](O)[C@@H](O)[C@@H]2[C@@H]3C(=O)N([C@@H](C)c4ccccc4)C(=O)[C@@H]3CC[C@H]12`, the z-score is 0.794 (inactive).

As to `COCCCNC(=O)[C@@]1(C)c2ccccc2C(=O)N(Cc2ccc(OC(F)(F)F)cc2)[C@H]1c1ccc(CO)cc1`, the z-score is -0.159 (inactive).

Consider `C=COC[C@H]1CN2[C@@H](CC[C@@H](C)[C@@H]2c2ccc(Br)cc2)C(=O)O1`, for which the z-score was -2.84 (inactive).

Take `CC(CCN1CCCCc2nc(C)c(C)cc21)=NOC(C)CN1CCCc2nc(C)c(C)cc21` (centres undefined): the z-score was -0.0885 (inactive).

`CC(C)=NOCc1ccc(-c2cc(-c3ccccc3)no2)cc1`: the z-score is 0.534 (inactive).

With `CCc1cc2c(nc1CC)CCN(CCC(C)=NOC[C@@H](O)[C@H]1O[C@@H]3OC(C)(C)O[C@@H]3[C@H]1O)C2`, the z-score is -0.0353 (inactive).

Turning to `COc1cccc([C@H]2Oc3ccc(OC)cc3C(=NO[C@H](C)c3cn([C@@H]4COC[C@H]4O)nn3)[C@@H]2O)c1`, the z-score is 0.825 (inactive).

For the molecule `O=C(NN=C1C[C@@H](O)[C@@H](O)[C@@H]2[C@@H]3C(=O)N(c4ccc(F)cc4F)C(=O)[C@@H]3CC[C@@H]12)OCc1ccccc1`, the z-score is 0.894 (inactive).

For the molecule `CCOC(=O)[C@H](Cc1ccccc1)NC(=O)CCC1CC(OC(=O)NCc2ccc3c(c2)OCO3)CC2(CCCC(COC(=O)NCc3cccc(C(F)(F)F)c3)O2)O1` (some centres undefined), the z-score is 0.794 (inactive).

In the case of `C[C@@H](c1ccccc1)N1C(=O)[C@H]2[C@H]3[C@H](O)C=CC(=O)[C@@H]3CC[C@H]2C1=O`, the z-score was -0.62 (inactive).

Consider `Cc1cc2c(c(=O)o1)[C@H](O)[C@H]1O[C@H]1C2=O`, for which the z-score was -0.0074 (inactive).

As to `COc1ccc(COC(=O)NN=C2C[C@@H](O)[C@@H](O)[C@@H]3[C@@H]4C(=O)N(c5ccc(F)cc5F)C(=O)[C@@H]4CC[C@@H]23)cc1`, the z-score was 0.506 (inactive).

With `CO[C@@H]1COC(=O)CCC[C@@H](C)[C@H](OC)COC(=O)CCC[C@H]1C`, the z-score is 1.17 (inactive).

`O=C1C[C@@H](O)[C@@H](O)[C@@H]2[C@@H]3C(=O)N(Cc4ccc5c(c4)OCO5)C(=O)[C@@H]3CC[C@@H]12`: the z-score is -0.786 (inactive).

As for `CC=CC1=C(CO)[C@H](O)[C@H]2O[C@H]2[C@H]1O`, the z-score was -0.115 (inactive).

Regarding `CC(C)[C@H](NC(=O)OC(C)(C)C)[C@@H](O)CC(=O)OC(C)(C)C`, the z-score was -0.0331 (inactive).

Consider `CO[C@H]1COC(=O)[C@@H]2CCCN2C(=O)CC=C[C@@H](C)[C@H](OC)COC(=O)CC=C[C@@H]1C`, for which the z-score is -1.87 (inactive).

As for `COC(=O)[C@H](C)NC(=O)CCC1CC(OC(=O)NCCc2ccc(F)cc2)CC2(CCCC(COC(=O)NCCc3ccc(Cl)cc3)O2)O1` (some centres undefined), the z-score is 0.0182 (inactive).

Consider `CC(C)=CCCC(C)=CCON=C1[C@H]2CCn3c(=O)n(C)c(=O)n3[C@H]2[C@H](O)[C@@H]2O[C@H]12`, for which the z-score was -0.284 (inactive).

For `O=C(NN=C1C[C@@H](O)[C@@H](O)[C@@H]2[C@@H]3C(=O)N(c4cccc(Oc5ccccc5)c4)C(=O)[C@@H]3CC[C@@H]12)OCc1ccccc1`, the z-score was 0.663 (inactive).

As for `CC(=O)OC[C@H]1O[C@H](C#CCCCc2ccccc2)C=C[C@@H]1OC(C)=O`, the z-score was -1.65 (inactive).

Turning to `CC(CCN1CCc2nc(-c3ccccc3)c(-c3ccccc3)cc2C1)=NO[C@H](C)c1cn([C@@H]2COC[C@H]2O)nn1`, the z-score is -0.475 (inactive).

Turning to `O[C@@H](Cc1ccccc1)[C@H]1C2C=CCCC(c3ccccc3)=C2CN1Cc1cccc(Cl)c1` (some centres undefined), the z-score was -2.22 (inactive).

In the case of `COc1ccc([Si](C)(C)[C@H]2[C@H](CCO)O[C@@]3(C(=O)N(Cc4cccc(NC(=O)[C@H](C)O)c4)c4ccccc43)[C@@H]2C)cc1`, the z-score is -0.208 (inactive).

Turning to `O=C1NC(=O)C2C1C=CC(C(O)Cc1ccccc1)N2Nc1ccccn1` (centres undefined), the z-score was -0.523 (inactive).

On to `CC(CCC(=O)OC[C@H]1O[C@H](C#Cc2ccccc2)C=C[C@@H]1Oc1ccc(C)cc1)=NOC[C@@H](O)COCc1ccco1`, for which the z-score was -0.889 (inactive).

Consider `CC1CC/C=C\[C@H]2OC34C=CCN(Cn5nnc6ccccc65)C(=O)[C@H]3N(CCO)C(=O)[C@@H]4C2C(=O)O1` (some centres undefined), for which the z-score was -1.98 (inactive).

Regarding `CCOC(=O)CCN1C(=O)[C@H]2[C@H]3[C@H](O)[C@H](O)CC(=NNC(=O)OCc4ccc(OC)cc4)[C@@H]3CC[C@H]2C1=O`, the z-score was 0.666 (inactive).
